What all share (test): DAPPL (digital affinity profiling via proximity ligation, sequencing); 10 mM Tris-HCl pH 7.5, 50 mM NaCl, 1 mM DTT, 4% glycerol, room temperature, 30 min; GST-TFs on glutathione beads, 16-mer random dsDNA library, 0.1% formaldehyde crosslink after washing; high values mean tight binding
The target in one experiment is T1, FEV (Homo sapiens, UniProt Q99581 1-238).
T1 sequence: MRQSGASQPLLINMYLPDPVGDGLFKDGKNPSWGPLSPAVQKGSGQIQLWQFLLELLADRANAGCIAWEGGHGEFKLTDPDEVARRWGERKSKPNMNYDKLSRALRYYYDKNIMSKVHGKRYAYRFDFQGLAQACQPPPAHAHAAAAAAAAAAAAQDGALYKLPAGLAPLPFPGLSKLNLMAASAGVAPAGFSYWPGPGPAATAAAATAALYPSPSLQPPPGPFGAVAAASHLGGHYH
Particulars: protein: recombinant; tags: N-terminal GST; dsDNA, one strand shown. Summed up: (§1)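 Binding signal is defined as a hexamer's read frequency for one factor over its frequency for the tag-only sample. To obtain reads, GST-fused human transcription factors were expressed in yeast, captured on glutathione beads, barcoded with DNA and pooled with that sample. Pools met 200 nmole of a 16-mer random double-stranded DNA library in Tris/NaCl/DTT/glycerol buffer for 30 min at room temperature before washing, 0.1% formaldehyde crosslinking, proximity ligation (BsaI/T4 ligase, 1 h, 37 °C), PCR and Illumina NextSeq500 sequencing.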

A further experiment concerns the target ETV5 (Homo sapiens, UniProt P41161 1-510). To be noted: protein: recombinant; tags: N-terminal GST; dsDNA, one strand shown. Summed up: as §1
The target in a further experiment is HSF1 (Homo sapiens, UniProt Q00613 1-529). To be noted: protein: recombinant; tags: N-terminal GST; chain copies: 3; dsDNA, one strand shown. The procedure, abridged: as §1
A further experiment has as its target T2, SPIC (Homo sapiens, UniProt Q8N5J4 1-248).
T2 sequence: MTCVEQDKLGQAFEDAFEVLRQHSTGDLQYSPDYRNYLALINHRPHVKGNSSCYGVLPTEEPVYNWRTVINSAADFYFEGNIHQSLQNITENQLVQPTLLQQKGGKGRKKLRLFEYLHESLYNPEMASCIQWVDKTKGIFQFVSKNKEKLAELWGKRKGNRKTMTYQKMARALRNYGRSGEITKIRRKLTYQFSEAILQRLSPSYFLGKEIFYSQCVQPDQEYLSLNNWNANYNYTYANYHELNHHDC
To be noted: protein: recombinant; tags: N-terminal GST; dsDNA, one strand shown. The procedure, abridged:
as §1

Another experiment has as its target ELF4 (Homo sapiens, UniProt Q99607 1-663). Particulars: protein: recombinant; tags: N-terminal GST; dsDNA, one strand shown. Summed up: as §1
A further experiment deals with T3, ELK4 (Homo sapiens, UniProt P28324-2 1-405).
T3 sequence: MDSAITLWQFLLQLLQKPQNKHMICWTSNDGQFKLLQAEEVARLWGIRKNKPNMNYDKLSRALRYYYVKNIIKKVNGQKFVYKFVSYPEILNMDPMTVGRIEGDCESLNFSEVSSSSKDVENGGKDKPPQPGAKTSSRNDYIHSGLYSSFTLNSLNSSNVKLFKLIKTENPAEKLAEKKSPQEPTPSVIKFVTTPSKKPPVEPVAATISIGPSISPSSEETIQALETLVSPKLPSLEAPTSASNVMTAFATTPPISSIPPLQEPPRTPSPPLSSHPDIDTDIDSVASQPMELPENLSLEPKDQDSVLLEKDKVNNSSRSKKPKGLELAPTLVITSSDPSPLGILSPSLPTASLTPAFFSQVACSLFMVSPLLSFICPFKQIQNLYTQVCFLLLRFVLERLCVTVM
Particulars: protein: recombinant; tags: N-terminal GST; dsDNA, one strand shown. Summed up:
as §1

The next experiment addresses T4, ETV2 (Homo sapiens, UniProt O00321 1-342).
T4 sequence: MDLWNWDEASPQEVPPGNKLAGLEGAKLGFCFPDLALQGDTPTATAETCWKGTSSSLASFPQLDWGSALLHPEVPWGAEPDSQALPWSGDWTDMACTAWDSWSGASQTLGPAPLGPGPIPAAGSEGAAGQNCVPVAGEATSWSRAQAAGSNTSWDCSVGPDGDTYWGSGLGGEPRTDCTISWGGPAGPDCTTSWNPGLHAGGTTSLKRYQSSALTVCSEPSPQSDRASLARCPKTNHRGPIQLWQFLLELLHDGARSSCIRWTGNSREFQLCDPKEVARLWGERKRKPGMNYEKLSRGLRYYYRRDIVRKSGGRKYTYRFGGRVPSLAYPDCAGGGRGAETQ
Particulars: protein: recombinant; tags: N-terminal GST; dsDNA, one strand shown. The procedure, abridged: as §1

For another experiment, the target named is T5, ELF3 (Homo sapiens, UniProt P78545 1-371).
T5 sequence: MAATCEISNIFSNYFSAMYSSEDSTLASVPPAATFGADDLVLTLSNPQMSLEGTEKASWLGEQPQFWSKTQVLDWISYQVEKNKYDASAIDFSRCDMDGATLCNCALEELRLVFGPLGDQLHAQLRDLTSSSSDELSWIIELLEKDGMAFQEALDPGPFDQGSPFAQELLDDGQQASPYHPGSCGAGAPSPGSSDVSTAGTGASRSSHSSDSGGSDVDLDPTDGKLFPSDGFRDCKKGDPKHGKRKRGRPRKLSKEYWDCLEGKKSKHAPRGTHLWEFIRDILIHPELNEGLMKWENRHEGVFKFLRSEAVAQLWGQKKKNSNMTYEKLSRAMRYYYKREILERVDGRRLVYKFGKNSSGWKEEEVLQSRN
Particulars: protein: recombinant; tags: N-terminal GST; dsDNA, one strand shown. Summed up: as §1

The next experiment concerns the target CRX (Homo sapiens, UniProt O43186 1-299). Particulars: protein: recombinant; tags: N-terminal GST; dsDNA, one strand shown. Summed up: as §1
The next experiment deals with ETV1 (Homo sapiens, UniProt P50549 1-477). Particulars: protein: recombinant; tags: N-terminal GST; dsDNA, one strand shown. Summed up:
as §1

The target of the next experiment is T6, ERF (Homo sapiens, UniProt P50548 1-548).
T6 sequence: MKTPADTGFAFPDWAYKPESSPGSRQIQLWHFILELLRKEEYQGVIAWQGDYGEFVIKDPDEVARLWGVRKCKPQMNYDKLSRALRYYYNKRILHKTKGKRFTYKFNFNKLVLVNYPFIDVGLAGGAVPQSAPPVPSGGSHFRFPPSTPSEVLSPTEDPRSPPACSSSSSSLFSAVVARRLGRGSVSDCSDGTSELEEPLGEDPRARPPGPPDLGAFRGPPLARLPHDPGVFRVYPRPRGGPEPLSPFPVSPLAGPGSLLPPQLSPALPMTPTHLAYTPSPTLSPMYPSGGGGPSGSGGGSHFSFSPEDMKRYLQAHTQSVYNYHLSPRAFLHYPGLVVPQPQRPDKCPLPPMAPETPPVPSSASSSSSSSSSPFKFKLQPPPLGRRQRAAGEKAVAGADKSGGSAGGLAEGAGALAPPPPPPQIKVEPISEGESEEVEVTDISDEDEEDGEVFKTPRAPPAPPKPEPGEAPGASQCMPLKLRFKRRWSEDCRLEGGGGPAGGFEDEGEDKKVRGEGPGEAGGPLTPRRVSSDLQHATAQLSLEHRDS
To be noted: protein: recombinant; tags: N-terminal GST; dsDNA, one strand shown. Summed up:
as §1

Another experiment concerns the target T7, ETV3L (Homo sapiens, UniProt Q6ZN32 1-361).
T7 sequence: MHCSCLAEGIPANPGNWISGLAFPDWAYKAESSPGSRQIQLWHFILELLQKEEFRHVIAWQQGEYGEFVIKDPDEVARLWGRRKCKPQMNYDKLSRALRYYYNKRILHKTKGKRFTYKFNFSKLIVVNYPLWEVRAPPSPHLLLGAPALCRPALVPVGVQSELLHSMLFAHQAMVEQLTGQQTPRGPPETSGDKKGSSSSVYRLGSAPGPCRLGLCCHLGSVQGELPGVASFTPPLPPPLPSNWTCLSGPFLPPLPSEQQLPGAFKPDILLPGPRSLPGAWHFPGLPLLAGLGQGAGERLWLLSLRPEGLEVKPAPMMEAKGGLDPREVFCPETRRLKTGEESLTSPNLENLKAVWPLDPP
To be noted: protein: recombinant; tags: N-terminal GST; dsDNA, one strand shown. The procedure, abridged: as §1

In another experiment the target is T8, ETS2 (Homo sapiens, UniProt P15036 1-469).
T8 sequence: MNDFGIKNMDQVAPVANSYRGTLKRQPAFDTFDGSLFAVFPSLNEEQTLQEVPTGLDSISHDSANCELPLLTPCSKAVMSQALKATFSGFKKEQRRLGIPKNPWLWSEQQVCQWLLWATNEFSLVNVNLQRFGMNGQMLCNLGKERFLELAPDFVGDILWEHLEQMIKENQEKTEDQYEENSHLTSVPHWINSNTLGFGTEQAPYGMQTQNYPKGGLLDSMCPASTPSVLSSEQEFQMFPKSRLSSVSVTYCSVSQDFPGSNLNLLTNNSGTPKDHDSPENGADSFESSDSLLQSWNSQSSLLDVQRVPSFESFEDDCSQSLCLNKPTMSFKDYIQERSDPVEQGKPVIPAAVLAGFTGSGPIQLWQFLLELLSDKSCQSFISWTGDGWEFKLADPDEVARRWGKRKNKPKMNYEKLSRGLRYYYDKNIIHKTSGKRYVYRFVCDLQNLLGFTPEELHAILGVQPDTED
To be noted: protein: recombinant; tags: N-terminal GST; dsDNA, one strand shown. Summed up: as §1

The target of a further experiment is T9, SPDEF (Homo sapiens, UniProt O95238 1-335).
T9 sequence: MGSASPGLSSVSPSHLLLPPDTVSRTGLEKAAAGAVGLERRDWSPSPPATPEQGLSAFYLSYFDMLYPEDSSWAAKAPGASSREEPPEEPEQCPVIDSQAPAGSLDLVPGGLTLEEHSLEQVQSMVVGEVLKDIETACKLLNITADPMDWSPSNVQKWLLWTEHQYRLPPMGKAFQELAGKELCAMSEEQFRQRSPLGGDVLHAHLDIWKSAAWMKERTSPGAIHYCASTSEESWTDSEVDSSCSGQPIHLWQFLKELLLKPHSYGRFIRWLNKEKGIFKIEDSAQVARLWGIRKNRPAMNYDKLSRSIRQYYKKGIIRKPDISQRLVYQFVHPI
Particulars: protein: recombinant; tags: N-terminal GST; dsDNA, one strand shown. The procedure, abridged:
as §1

The next experiment has as its target T10, ETV7 (Homo sapiens, UniProt Q9Y603 1-341).
T10 sequence: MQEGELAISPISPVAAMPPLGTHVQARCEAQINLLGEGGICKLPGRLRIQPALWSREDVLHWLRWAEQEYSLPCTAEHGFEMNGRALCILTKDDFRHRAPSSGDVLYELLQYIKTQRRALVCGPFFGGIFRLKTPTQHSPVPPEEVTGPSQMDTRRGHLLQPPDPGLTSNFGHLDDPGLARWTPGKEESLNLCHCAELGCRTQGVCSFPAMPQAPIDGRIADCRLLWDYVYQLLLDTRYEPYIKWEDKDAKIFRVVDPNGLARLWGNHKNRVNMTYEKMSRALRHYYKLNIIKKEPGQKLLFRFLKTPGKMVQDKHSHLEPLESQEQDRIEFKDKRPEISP
To be noted: protein: recombinant; tags: N-terminal GST; dsDNA, one strand shown. The procedure, abridged:
as §1

The target in a further experiment is T11, ELF5 (Homo sapiens, UniProt Q9UKW6-2 1-255).
T11 sequence: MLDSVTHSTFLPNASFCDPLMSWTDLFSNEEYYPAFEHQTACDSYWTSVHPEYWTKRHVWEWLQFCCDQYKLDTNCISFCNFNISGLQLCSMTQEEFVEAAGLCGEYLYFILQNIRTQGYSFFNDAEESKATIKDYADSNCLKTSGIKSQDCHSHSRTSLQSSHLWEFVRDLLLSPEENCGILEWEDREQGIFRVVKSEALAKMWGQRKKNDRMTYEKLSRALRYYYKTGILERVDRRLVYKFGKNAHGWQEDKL
Particulars: protein: recombinant; tags: N-terminal GST; dsDNA, one strand shown. The procedure, abridged: as §1

A further experiment has as its target T12, ETV3 (Homo sapiens, UniProt P41162-2 1-143).
T12 sequence: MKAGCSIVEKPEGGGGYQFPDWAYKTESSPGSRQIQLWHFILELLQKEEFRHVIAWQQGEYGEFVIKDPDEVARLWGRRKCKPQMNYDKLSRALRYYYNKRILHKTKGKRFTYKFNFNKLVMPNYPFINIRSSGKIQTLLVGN
Particulars: protein: recombinant; tags: N-terminal GST; dsDNA, one strand shown. Summed up:
as §1

The target of a further experiment is ETV6 (Homo sapiens, UniProt P41212 1-452). To be noted: protein: recombinant; tags: N-terminal GST; dsDNA, one strand shown. The procedure, abridged: as §1
Chain of ETV6 (P41212 whole entry): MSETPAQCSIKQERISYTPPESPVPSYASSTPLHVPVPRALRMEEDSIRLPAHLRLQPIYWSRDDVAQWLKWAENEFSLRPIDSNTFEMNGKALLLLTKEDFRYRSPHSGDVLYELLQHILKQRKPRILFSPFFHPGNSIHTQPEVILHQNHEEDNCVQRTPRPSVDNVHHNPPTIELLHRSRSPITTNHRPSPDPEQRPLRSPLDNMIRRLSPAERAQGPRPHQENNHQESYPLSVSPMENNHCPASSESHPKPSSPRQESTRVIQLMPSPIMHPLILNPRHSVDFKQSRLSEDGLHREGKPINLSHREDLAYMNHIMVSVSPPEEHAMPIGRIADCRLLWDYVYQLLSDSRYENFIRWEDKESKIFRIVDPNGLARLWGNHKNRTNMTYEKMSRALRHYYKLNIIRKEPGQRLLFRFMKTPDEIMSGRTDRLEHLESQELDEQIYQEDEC

Chain of CRX (O43186 whole entry): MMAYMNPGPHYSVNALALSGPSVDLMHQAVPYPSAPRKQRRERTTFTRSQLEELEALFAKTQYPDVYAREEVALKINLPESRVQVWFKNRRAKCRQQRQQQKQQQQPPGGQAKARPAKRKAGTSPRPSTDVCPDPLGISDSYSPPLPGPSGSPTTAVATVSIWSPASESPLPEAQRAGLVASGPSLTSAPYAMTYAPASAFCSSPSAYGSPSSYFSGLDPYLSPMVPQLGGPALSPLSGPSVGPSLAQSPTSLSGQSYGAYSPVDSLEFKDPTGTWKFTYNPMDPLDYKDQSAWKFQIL
Chain of ETV1 (P50549 whole entry): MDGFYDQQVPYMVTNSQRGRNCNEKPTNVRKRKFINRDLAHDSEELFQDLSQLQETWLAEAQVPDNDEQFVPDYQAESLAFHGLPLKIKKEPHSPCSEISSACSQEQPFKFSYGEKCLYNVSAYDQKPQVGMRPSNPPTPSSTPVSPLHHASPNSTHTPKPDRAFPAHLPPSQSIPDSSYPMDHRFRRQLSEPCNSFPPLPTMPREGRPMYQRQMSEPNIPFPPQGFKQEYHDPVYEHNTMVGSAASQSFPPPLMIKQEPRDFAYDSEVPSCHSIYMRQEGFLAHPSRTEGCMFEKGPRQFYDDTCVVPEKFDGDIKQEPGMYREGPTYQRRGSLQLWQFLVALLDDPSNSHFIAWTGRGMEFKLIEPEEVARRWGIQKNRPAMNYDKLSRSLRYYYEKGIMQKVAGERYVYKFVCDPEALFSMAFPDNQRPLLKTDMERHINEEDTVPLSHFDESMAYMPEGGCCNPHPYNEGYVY
Chain of HSF1 (Q00613 whole entry): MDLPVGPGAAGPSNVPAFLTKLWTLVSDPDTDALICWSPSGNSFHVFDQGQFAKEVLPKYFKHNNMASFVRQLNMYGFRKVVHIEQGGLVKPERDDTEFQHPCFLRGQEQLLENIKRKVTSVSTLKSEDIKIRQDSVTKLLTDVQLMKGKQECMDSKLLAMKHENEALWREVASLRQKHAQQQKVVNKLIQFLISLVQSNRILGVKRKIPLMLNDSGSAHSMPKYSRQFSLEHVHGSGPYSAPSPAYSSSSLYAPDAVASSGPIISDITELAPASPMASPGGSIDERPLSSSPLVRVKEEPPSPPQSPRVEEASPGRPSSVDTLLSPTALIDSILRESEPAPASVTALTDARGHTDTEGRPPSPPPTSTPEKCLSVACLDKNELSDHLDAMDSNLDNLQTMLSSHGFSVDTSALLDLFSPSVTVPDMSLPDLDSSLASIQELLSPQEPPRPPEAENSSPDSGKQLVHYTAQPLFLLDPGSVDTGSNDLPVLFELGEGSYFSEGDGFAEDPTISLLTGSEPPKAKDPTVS
Chain of ELF4 (Q99607 whole entry): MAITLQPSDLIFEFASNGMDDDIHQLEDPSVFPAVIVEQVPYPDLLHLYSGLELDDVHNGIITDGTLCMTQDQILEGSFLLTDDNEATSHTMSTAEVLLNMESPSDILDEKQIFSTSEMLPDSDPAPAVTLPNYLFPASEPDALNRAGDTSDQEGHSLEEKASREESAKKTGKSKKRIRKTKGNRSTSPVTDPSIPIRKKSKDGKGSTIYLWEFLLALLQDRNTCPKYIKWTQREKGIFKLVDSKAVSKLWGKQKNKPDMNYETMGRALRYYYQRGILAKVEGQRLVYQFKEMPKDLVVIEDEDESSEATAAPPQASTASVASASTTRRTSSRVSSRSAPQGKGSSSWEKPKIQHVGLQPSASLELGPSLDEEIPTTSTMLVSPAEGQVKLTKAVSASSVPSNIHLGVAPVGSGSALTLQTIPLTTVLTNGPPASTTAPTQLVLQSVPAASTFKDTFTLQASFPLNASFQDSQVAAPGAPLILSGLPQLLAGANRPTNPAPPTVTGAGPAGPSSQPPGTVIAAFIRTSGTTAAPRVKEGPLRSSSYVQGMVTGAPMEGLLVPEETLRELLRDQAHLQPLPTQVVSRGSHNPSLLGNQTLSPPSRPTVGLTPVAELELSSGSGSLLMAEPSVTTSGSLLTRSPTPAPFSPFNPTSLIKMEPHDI
Chain of ETV5 (P41161 whole entry): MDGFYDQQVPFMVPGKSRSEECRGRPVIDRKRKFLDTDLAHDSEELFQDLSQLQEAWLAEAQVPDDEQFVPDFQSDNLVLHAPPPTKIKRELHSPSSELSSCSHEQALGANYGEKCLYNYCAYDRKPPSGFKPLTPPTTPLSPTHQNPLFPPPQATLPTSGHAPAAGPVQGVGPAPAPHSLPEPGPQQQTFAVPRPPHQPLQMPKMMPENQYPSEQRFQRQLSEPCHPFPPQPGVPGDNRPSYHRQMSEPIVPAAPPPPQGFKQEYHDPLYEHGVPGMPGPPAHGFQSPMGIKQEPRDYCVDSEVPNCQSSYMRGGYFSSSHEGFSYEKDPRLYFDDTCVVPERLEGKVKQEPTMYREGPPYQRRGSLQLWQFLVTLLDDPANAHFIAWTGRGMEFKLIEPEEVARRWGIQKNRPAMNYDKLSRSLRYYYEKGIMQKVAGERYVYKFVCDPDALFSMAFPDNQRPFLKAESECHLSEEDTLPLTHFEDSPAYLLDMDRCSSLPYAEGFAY

As to TCCATG, the binding signal was 1.11 fold enrichment (6-mer frequency, TF over GST control) with FEV; 1.2 fold enrichment (6-mer frequency, TF over GST control) in the experiment with ETV5; 1.1 fold enrichment (6-mer frequency, TF over GST control) with HSF1; 1.05 fold enrichment (6-mer frequency, TF over GST control) with SPIC; 1.16 fold enrichment (6-mer frequency, TF over GST control) in the experiment with ELF4; 1.25 fold enrichment (6-mer frequency, TF over GST control) with ELK4. For the same sequence, the binding signal with ETV2 was 1.2 fold enrichment (6-mer frequency, TF over GST control); with ELF3 it was 1.25 fold enrichment (6-mer frequency, TF over GST control); with CRX, 1.13 fold enrichment (6-mer frequency, TF over GST control); with ETV1, 1.09 fold enrichment (6-mer frequency, TF over GST control); with ERF, 1.1 fold enrichment (6-mer frequency, TF over GST control); with ETV3L, 1.17 fold enrichment (6-mer frequency, TF over GST control). Moreover, the binding signal in the experiment with ETS2 was 1.1 fold enrichment (6-mer frequency, TF over GST control); with SPDEF, 1.1 fold enrichment (6-mer frequency, TF over GST control); in the experiment with ETV7, 1.03 fold enrichment (6-mer frequency, TF over GST control); with ELF5, 1.11 fold enrichment (6-mer frequency, TF over GST control); with ETV3, 1.19 fold enrichment (6-mer frequency, TF over GST control); in the experiment with ETV6, 1.2 fold enrichment (6-mer frequency, TF over GST control).

Values taken from publication PMC7862700, “An all-to-all approach to the identification of sequence-specific readers for epigenetic DNA modifications on cytosine”.
